# Source: PubChem
# M1 agonist = M1 muscarinic receptor agonism. CHO-M1 cells, Fluo-4 calcium fluorescence, agonist mode; stronger effect = higher value. B-score at 10 µM. 64,000 compounds, 3% hits. AID 626;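 active = fluorescence rise, raw or as B-score row- and column-corrected plate score, outside the 99.7% band of its plate's samples, either direction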
# Cav3 T inh = human Cav3.2 channel inhibition, primary screen | O95180 | Cav3.2-expressing cells, Fluo-4 calcium fluorescence FDSS; stronger effect = lower value | B-score at 10 µM | 100,000 compounds, 4% hits | AID 449739;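 active = single-dose well whose peak fluorescence ratio is a statistical outlier from its plate by either plate-standardised score or position-corrected B-score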
# M1 antagonist = M1 muscarinic receptor (rat) antagonism; AID 628; P08482; B-score at 10 µM; CHO-M1 cells, Fluo-4 calcium, ACh EC80 antagonist mode; stronger effect = lower value; 64,000 compounds, 3.4% hits;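 active = calcium fluorescence response, raw or row-and-column corrected B-score, differing from the plate sample mean either way at a set confidence level, mostly lower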
# PLAP activator = human PLAP activation; P05187; purified PLAP enzyme, luminescent substrate read-out; stronger effect = higher value; activation fold at 20 µM; 96,000 compounds, 1.2% hits; in the data active = activation fold above about 2
# Target sequence (P05187 whole entry, looked up): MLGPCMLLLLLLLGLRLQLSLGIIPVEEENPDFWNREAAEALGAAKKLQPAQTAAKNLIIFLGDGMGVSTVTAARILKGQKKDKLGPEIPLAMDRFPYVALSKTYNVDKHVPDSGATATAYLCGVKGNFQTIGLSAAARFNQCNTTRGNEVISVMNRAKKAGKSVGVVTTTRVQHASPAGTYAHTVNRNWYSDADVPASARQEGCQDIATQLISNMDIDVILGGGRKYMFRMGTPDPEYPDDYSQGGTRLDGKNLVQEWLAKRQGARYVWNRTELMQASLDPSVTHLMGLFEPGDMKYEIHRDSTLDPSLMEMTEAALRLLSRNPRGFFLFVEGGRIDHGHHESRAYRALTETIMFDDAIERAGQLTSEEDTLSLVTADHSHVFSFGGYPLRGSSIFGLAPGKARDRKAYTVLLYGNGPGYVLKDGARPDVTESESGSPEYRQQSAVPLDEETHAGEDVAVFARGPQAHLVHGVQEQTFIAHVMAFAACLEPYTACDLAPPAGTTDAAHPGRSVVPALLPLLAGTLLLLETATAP
# M1 antag conf = confirmation of rat M1 muscarinic receptor antagonists; CHO-M1 cells, Fluo-4 calcium, ACh EC80 antagonism; stronger effect = lower value; calcium response (max-min fluorescence) at 10 µM; 1,700 compounds, 43% hits; shares compounds with M1 antagonist;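 active = calcium response below the same-plate mean of wells given acetylcholine alone at its 80%-effect dose, minus 3 SD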;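 note: raw fluorescence intensity difference in arbitrary instrument units and not normalized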
# mGluR4 antag = mGluR4 (human) activity, M1 antagonist secondary assay. shares compounds with M1 antagonist. CHO-mGluR4 calcium flux, Fluo-4 fluorescence, glutamate EC80; stronger effect = lower value. fluorescence response (max-min) at 10 µM. 1,700 compounds, 0.9% hits. AID 678;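 active = fluorescence response below the plate's average for near-maximal glutamate wells, less 3 SD of those wells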;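 note: raw unnormalized fluorescence span taken in the window right after glutamate addition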
# Numbers without * were called inactive; · = not tested or not shown. Sampled rows, rich in hits. Any-hit rate of the full collection: about 7.6%.
SMILES,M1 agonist,Cav3 T inh,M1 antagonist,PLAP activator,M1 antag conf,mGluR4 antag
Cc1cc2c(ncn2Cc2ccccc2)c(NS(C)(=O)=O)c1C,·,-0.14,·,1.2,·,·
CCCN1C2CCCC1CC(NC(=O)c1ccccc1OCC)C2 (stereo not drawn),1,-0.047,-3.8*,1,461*,237
O=S(=O)(/N=S1/CC=CCN1S(=O)(=O)c1ccccc1)c1ccccc1 (stereo not drawn),-1.4,-0.47,-2.1*,1.2,666,243
COc1ccc(NC(=O)C2CCCN2c2ccc(OC)c(OC)c2)cc1OC (stereo not drawn),0.042,0.38,0.3,1.1,·,·
CCn1cc(C2=NC(C(C)C)CO2)c2ccccc21 (stereo not drawn),-0.76,-0.28,-6.5*,1.2,412*,270
CCc1nnc(NC(=O)c2c(O)c3cccc4c3n(c2=O)CC4)s1,-0.21,·,0.74,1,·,·
COC(=O)c1[nH]c2ccc(C)cc2c1NC(=O)CCN1CCN(Cc2ccc3c(c2)OCO3)CC1,-0.024,0.072,-20*,1.1,38*,226
COc1ccc2nc(N/C(N)=N/C(=S)Nc3cccc(C)c3)nc(C)c2c1,·,-1.4,·,·,·,·
CN1CCN(CC#CCn2c3ccccc3c3ccccc32)CC1,1.3,0.17,-13*,1.4,229*,219
c1ccc2c(N3CCCCC3)nc(N3CCCC3)nc2c1,0.0045,-1.8,-2.6*,1.5,493*,167
Cc1nnc(SCC(=O)N2CCC(Cc3ccccc3)CC2)n(N)c1=O,-0.11,-0.43,-3*,1.3,559,231
Cc1ccc(N(C=NC#N)CC(=O)N2CCN(c3ccccc3)CC2)cc1,0.2,0.81,-3.4*,1.5,565,212
COc1ccc2cc3cc(C(=O)NCCN4CCN(Cc5ccccc5)CC4)oc3nc2c1,1,0.11,-2.2*,1.5,486*,254
O=C(Nc1ccc(S(=O)(=O)Nc2ccc(Cl)cc2)cc1)C1CCCO1 (stereo not drawn),-0.15,-1.9,-1.1*,0.8,575,297
CCOC(=O)c1[nH]c2ccc(Br)cc2c1NC(=O)CCN1CCC(C(=O)OCC)CC1,-0.48,-0.028,-5.2*,1.4,408*,247
COc1ccc(C(NC(=O)/C=C\c2ccco2)c2ccc(OC)c(OC)c2)cc1 (stereo not drawn),·,-1.1,·,1,·,·
CCCCNC(=O)C(Cc1ccccc1)NS(=O)(=O)c1ccc2c(c1)c(=O)n(C)c(=O)n2C (stereo not drawn),·,0.2,·,1.3,·,·
CCOC(=O)CN(C(=O)CSc1nnc(-c2ccncc2)n1CCCN(C)C)c1ccccc1,0.28,-0.55,-1.4*,1,611,249
CC(=O)Nc1nnc(-c2ccc3c(c2)CCCC3)o1,-0.18,·,-0.39,1.6,·,·
CCc1nnc(SCC(=O)N2CCCc3ccccc32)nc1CC,0.25,-0.16,-3.3*,0.9,655,239
CCc1nnc(NCC(=O)N2CCc3ccccc32)s1,0.59,1.5,-4.8*,1.8,605,254
CCOC(=O)c1c(NC(=O)CSc2nnc(C)s2)sc2c1CCC(C)C2 (stereo not drawn),·,-4,·,·,·,·
c1ccc(-c2nnc(-c3ccccc3)o2)cc1,·,0.33,·,0.9,·,·
CCc1nnc(NC(=O)CSc2nnc(-c3ccc(O)cc3)n2-c2ccccc2)s1,0.71,·,0.49,·,·,·
CCC(=O)Nc1ccc(N2CCN(Cc3ccccc3F)CC2)cc1,0.55,0.61,-2.6*,1.2,630,226
SMILES,M1 agonist,Cav3 T inh,M1 antagonist,PLAP activator,M1 antag conf,mGluR4 antag
O=C1CCC([N+](=O)[O-])C(c2ccc(Cl)cc2Cl)N1 (stereo not drawn),·,0.03,·,0.8,·,·
COc1ccc(S(=O)(=O)N(C)CC(=O)N2CCN(C)CC2)cc1C,-1.1,-0.53,-1.9*,1.1,685,226
Cc1onc(-c2ccccc2Cl)c1C(=O)Nc1nnc(C(C)C)s1,-0.16,1.1,-2.2*,1.1,377*,190
Cn1c(CNC2CCCCC2)c(C#N)c2ccccc21,·,-0.12,·,0.9,·,·
O=C(Cn1ccc2ccccc2c1=O)N1CCN(Cc2ccc3c(c2)OCO3)CC1,0.07,1.8,-2.8*,1.1,570,181
CC1=C(C(N)=O)C(c2ccccc2F)NC(=O)N1 (stereo not drawn),·,0.14,·,1,·,·
COc1ccc(CN2CCN(S(=O)(=O)c3ccc(NC(C)=O)cc3)CC2)cc1OC,-1.5,-0.011,-2.7*,1.6,529,212
CCOC(=O)c1ccc(Nc2nnc3nc(C)cc(C)n23)cc1,-0.71,0.45,-1.2*,1.2,466,214
O=C(NCc1ccco1)c1nc2c(nnn2Cc2cccc(Cl)c2)c(=O)[nH]1,·,·,·,1.4,·,·
O=C(Oc1ccc(-c2nnco2)cc1)N(c1ccccc1)c1ccccc1,0.049,-1.9,-1.6*,1.4,502*,269
O=C(Nc1ccc(Cl)cc1)N1CCCN(Cc2ccccc2F)C1,·,-0.78,·,0.8,·,·
O=S(=O)(Nc1nc2ccccc2[nH]1)c1ccc(Cl)cc1,0.16,-0.93,-16*,1,70*,246
CC(C)(C)C(=O)NC(=S)Nc1ccccc1C(=O)Nc1ccccc1,·,0.071,·,1,·,·
O=C(CCn1nc(-c2ccc(Cl)cc2)ccc1=O)N1CCN(c2ccccn2)CC1,1.3,·,-3*,1.3,584,247
COC(=O)c1cc2ccsc2n1Cc1nc(-c2ccc(OC)cc2)oc1C,-0.95,-1.8,-5.5*,1.3,474*,240
O=C(Nc1ccncc1)c1cc(F)cc(F)c1,·,0.16,·,0.7,·,·
CCC(C)NS(=O)(=O)c1ccc(NC(=O)c2c(-c3ccccc3)noc2C)cc1 (stereo not drawn),-0.59,-1.9,-0.71,1,·,·
Cc1cc(C)c(S(=O)(=O)N(C2=NCCS2)S(=O)(=O)c2c(C)cc(C)cc2C)c(C)c1,·,-1.6,·,·,·,·
COC(=O)/C=c1/s/c(=C(\C#N)C(=O)NCc2ccco2)n(-c2ccccc2)c1=O,0.78,0.65,-2.2*,1.7,669,218
COc1ccccc1NC(=O)CSc1nnc(CNC(=O)COc2ccc(Cl)cc2)o1,-0.027,-3.2,-2.8*,1.7,685,245
CC(C)c1ccc(O)c(N)c1,0.53,-0.055,-2.6*,1,697,208
CCN(CC)S(=O)(=O)c1ccc2oc(C(=O)NCc3ccc(C)cc3)c(C)c2c1,·,-3.4,·,1.6,·,·
COC(=O)c1cc(Br)ccc1-c1ccc(/C=N/n2nnnc2N)o1,1.8,-0.006,-5*,0.8,450,206
CCOc1ccccc1NC(=O)c1ccc2nccnc2c1,-0.06,-0.24,-0.59,0.9,·,·
Cc1cnn(CCC(=O)NNC(=S)Nc2cccc(Cl)c2)c1,·,-1,·,1.6,·,·
CC1(C)Nc2ccccc2N(CC(=O)N2CCCCC2)C1=O,-0.064,0.43,-1.3*,0.9,687,237
COc1ccc(CCn2c(C)c(C(C)=O)c3cc(OC(=O)c4ccco4)ccc32)cc1OC,·,1.7,·,1.5,·,·
